Compound activity (PubChem BioAssay)
Hits are enriched below; roughly 5.5% of the tested compounds scored in any of these assays.
CBFb RUNX1 block = inhibitors of human CBF-beta and RUNX1 interaction | Potency, µM (series often up to 59.8 µM), without a hit: top-dose activity, negative = inhibition, most hits filed as inhibitors | Q01196+Q13951 | 230,000 tested, under 10 active | AlphaScreen CBFb-His/RUNX1-biotin binding, biochemical; also: % of control where 0% means no effect
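His-tagged CBF-beta and biotinylated RUNX1 (30 nM each) were premixed 20 min at room temperature, exposed to compound for 15 min, then given nickel-chelate and streptavidin AlphaScreen beads (50 ng each). After 90 min, AlphaScreen signal was read.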
Six1-Eya2 blk = blocks human Six1 binding to Eya2; hit rate 0.56% among 360,000; AlphaScreen GST-Six1/His-Eya2 binding, biochemical; stronger effect = lower value; activity change, % (test concentration not listed); Q15475+O00167; AID 651725; in the data active = activity change below about -65%; inconclusive = mostly about -30% to -63%; also: % is scaled to controls: 0 for no effect and ±100 for the full control effect
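AlphaScreen luminescence read after one hour at 37 °C in darkness. Pin-transferred compounds met GST-Six1 and His-Eya2 protein (5X stock 250 nM/500 nM) plus glutathione donor and Ni-chelate acceptor beads (5X, 50 ug/mL).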
CtBP-E1A inh = CtBP/E1A binding inhibition | hit rate 0.49% among 340,000 | AlphaScreen GST-E1A/His-CtBP binding, 1536-well; stronger effect = lower value | activity change, % (concentration not given with the values) | AID 651724; in the data active = activity change below about -65%; inconclusive = mostly about -30% to -63%; also: % is scaled to controls: 0 for no effect and ±100 for the full control effect
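GST-E1A and His-tagged CtBP (125 nM each as 5X stock) were preincubated with pin-transferred compound for 2 h at 37 °C in the dark, then glutathione donor and nickel acceptor beads were added for 1 h before AlphaScreen reading.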
MBNL1 CUG block = blocks human MBNL1 binding to CUG repeat RNA; Q9NR56; TR-FRET MBNL1-His/biotin-(CUG)12 binding, 665/545 ratio; Potency, µM (titrated, usually from 57.5 µM), inactives show at the top dose activity change, negative = inhibition, usual class: inhibitors; hit rate 0.036% among 280,000; AID 2675; active = well fitted inhibition curve with a large enough effect in the signal ratio, with a control signal flat, not every such curve was filed as active; inconclusive = small, poorly fitted or top-dose-only effect, or effect the other way, or a change in a side signal; inactive = no such curve, though single readings can be large or run the other way; the % refers to the signal ratio; also: potency is read from the fitted curve at half-maximal effect; % is scaled to controls: 0 for no effect and ±100 for the full control effect
Target sequence (Q9NR56 whole entry, looked up): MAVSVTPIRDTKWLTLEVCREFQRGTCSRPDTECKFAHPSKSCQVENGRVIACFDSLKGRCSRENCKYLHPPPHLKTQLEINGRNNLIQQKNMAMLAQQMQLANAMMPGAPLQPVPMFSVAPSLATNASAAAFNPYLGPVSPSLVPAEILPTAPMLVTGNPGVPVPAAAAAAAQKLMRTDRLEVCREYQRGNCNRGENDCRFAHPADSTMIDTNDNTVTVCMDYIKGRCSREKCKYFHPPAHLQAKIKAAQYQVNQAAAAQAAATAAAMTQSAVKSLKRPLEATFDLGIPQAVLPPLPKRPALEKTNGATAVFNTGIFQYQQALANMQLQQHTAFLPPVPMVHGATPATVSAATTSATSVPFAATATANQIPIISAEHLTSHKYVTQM
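Compound titration spanned 92 nM–58 uM against the MBNL1-His/biotin-(CUG)12 complex. After 60 min at room temperature with 5 nM streptavidin-XL665 and 0.055 ng/ul terbium anti-His, ratiometric 665/545 nm emission (Ex 340 nm) normalized to controls.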
RORgamma inh = ROR gamma (mouse) transcription inhibition. P51450. Drosophila S2 Gal4-RORgamma UAS-luciferase reporter, 20 h. Potency, µM (series often up to 53.6 µM), inactives show top-dose activity change, negative = inhibition, hits mostly inhibitors. hit rate 5.4% among 310,000. AID 2551; also: potency is read from the fitted curve at half-maximal effect; % is scaled to controls: 0 for no effect and ±100 for the full control effect; nearly all actives have a fitted effect of over 60% in size
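In this cell-based reporter format, copper sulfate (700 uM final) drives Gal4–ROR gamma fusion expression from a metallothionein promoter in Drosophila Schneider cells; compounds preincubated 1 hr, reporter read after 20 hr at ambient temperature.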
Gal4-VP16 FLuc = inhibits Gal4-VP16 luciferase reporter, ROR gamma counter-screen | hit rate 3.5% among 310,000 | AID 2546 | Drosophila S2 Gal4-VP16 UAS-luciferase, luminescence, 20 h | Potency, µM (highest dose often 53.6 µM), without a hit: at the top dose activity, negative = inhibition, actives largely listed as inhibitors;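 also: Gal4-VP16 expression switched on by copper sulfate through the metallothionein promoter; potency is read from the fitted curve at half-maximal effect; % is scaled to controls: 0 for no effect and ±100 for the full control effect; nearly all actives have a fitted effect of over 50% in size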
Numbers without * were called inactive; ? = inconclusive; · = no result shown; [ ] = dose if it differs, or a comment. Unless noted, calls follow the shape of the dose curve; as a rule, active = well fitted curve in the direction sought with a large enough effect; inconclusive = small, poorly fitted or top-dose-only effect, or another doubt; inactive = no such curve, though single readings can be large; an effect the other way counts as inactive or inconclusive.

SMILES	CBFb RUNX1 block	Six1-Eya2 blk	CtBP-E1A inh	MBNL1 CUG block	RORgamma inh	Gal4-VP16 FLuc
COc1ccc(/C=C(\C#N)C(=O)OCC(=O)NC(C)c2ccccc2)cc1 (configuration not stated)	0%	5	-1	19%	-4%	0%
Cn1c(=O)c2c(nc(Sc3ncccn3)n2Cc2ccccc2Cl)n(C)c1=O	1%	-1	0	-10%	-2%	-12%
C=CCNC(=S)/N=c1/ccccn1CCC	4%	-1	11	-5%	5µM*	?
C=C1C(=O)OC2C[C@@]3(C)CCCC(C)C3=CC12 (some centres not stated)	·	·	·	·	10µM*	?
CC12CCCC(O)(C1)C1CC(C)(C)C1CC2 (configuration not stated)	·	·	·	·	-3%	-7%
COc1cc(/C=N/NC(=S)NC(C)C)ccc1OCC(=O)Nc1c(C)cc(C)cc1C	0%	6	6	3%	0.71µM*	0.5µM*
CCc1cc(C(=O)Nc2ncccc2O)sc1C	·	-3	-6	18%	7.9µM*	10µM*
CCc1nnc(NC(=O)c2ccc(S(=O)(=O)N(CCOC)CCOC)cc2)o1	-11%	-22	-21	-1%	2.2µM*	6.3µM*
C[C@H]1Cc2c(-c3ccccc3)nc3c(c2CO1)CN(C(=O)c1ccco1)CC3	6%[13.1 µM]	·	·	·	·	·
CNC(=S)N/N=C/c1cn(Cc2c(F)cccc2Cl)c2ccccc12	?	-25	-7	1%	0.45µM*	5µM*
C#CCNC(=O)C[C@@H]1C[C@@]2(C(=O)OCC)CCC=C2N(CCC2=CCCCC2)C1=O	·	16	-1	·	·	·
Cn1cc(C(=O)N/N=C/C(Br)=C/c2ccccc2)ccc1=O	4%	-27	·	·	?	?
Cc1ccn2c(NC3CCCC3)c(-c3ccccn3)nc2c1	?	-66*	-80*	27%	3.5µM*	-17%[10 µM]
COCC(=O)Nc1nc(-c2ccccc2)c(C)s1	0%	-2	-4	0%	0%	-5%
S=C(NCc1ccco1)N1CCN(c2nc(-c3ccc(Cl)cc3)cs2)CC1	-13%	-13	0	-8%	11µM*	?
COC(=O)N=Nc1c(O)[nH]c2ccc(Br)cc12	-6%	-18	-12	?	3%	-5%
COc1ccc(CCC(C)N2CCOCC2)cc1 (configuration not stated)	·	-2	7	-2%	0%	0%
COc1ccc([C@H]2CC(=O)C[C@@H](CCn3cc(-c4ccc(F)cc4)nn3)O2)cc1	·	-3	1	·	·	·
CC1(C)Cc2cccc(OCC(=O)NCc3ccccc3F)c2O1	·	3	2	·	·	·
CCOCCCNC(=S)NCCCNc1nc2c(C)c(C)ccc2cc1C#N	3%	12	8	5%	11µM*	?
Cc1ccccc1C(=O)NNC(=S)NC(=O)c1ccccc1	10%	-4	-3	2%	0.79µM*	2.8µM*
O=C(N/N=C/c1ccsc1)c1ccc2c(c1)OCO2	·	-3	22	·	·	·
CC(/C=C/c1ccccc1)=N\NC(=O)c1ccc(Br)cc1	-7%	-3	-14	-6%	0.5µM*	0.89µM*
Cc1nc(C)c(-c2ccc(SCc3ccccc3C)nn2)s1	·	-13	·	22%	25%	-11%
CCn1c(SCC(O)c2ccccc2)nnc1-c1ccccc1 (configuration not stated)	14%	15	2	-8%	23%	21%
SMILES	CBFb RUNX1 block	Six1-Eya2 blk	CtBP-E1A inh	MBNL1 CUG block	RORgamma inh	Gal4-VP16 FLuc
COc1cc(/C=C/C(=O)N2CCN(C(=O)/C=C/c3cc(OC)c(OC)c(OC)c3)CC2)cc(OC)c1OC	·	9	5	2%	-11%	4%
CC(=O)Nc1nnc(-c2ccco2)o1	-18%	2	0	-1%	-19%	6%
O=C(c1cc(COc2cccc3cnccc23)on1)N1CCCC(CCCO)C1 (configuration not stated)	·	12	4	23%	?	2.8µM*
C/C(=N\NC(=O)COc1ccc(C#N)cc1)c1ccccc1OC(F)F	-4%	5	4	-4%	11µM*	16µM*
Cc1cc(C(=O)COC(=O)c2cc(O)c3ccccc3c2O)c(C)n1CC1CCCO1 (configuration not stated)	?	-13	-7	?	16µM*	-4%
CC1CCCC(NC(=O)CCNC(=O)c2ccccc2Cl)C1C (configuration not stated)	·	0	1	·	·	·
O=C(COc1ccc(Cl)cc1)Nc1nnc(C2=COCCO2)o1	?	?	-23	2%	13µM*	-16%
CCCCCCCCCCCC(=O)OCC(O)C1OCC(O)C1O (configuration not stated)	·	·	·	·	13%	1%
Oc1ccc(N=Nc2ccccc2-c2nn[nH]n2)c(O)c1	·	-86*	·	?	16µM*	-17%
Cc1ccc(CNc2ccc3c(c2)ncn3C(C)C)cc1	-9%	2	·	5%	5µM*	-7%
CCOc1ccc(S(=O)(=O)N(CC)CC)cc1NS(=O)(=O)c1ccc(F)c(F)c1F	8%	2	-1	·	40%	-13%
CN(C)c1ccc(C=c2c3cc([N+](=O)[O-])ccc3n3c2cc(-c2ccccc2)[n+]3C)cc1	·	-80*	6	·	·	·
Oc1ccc(C[C@H]2CNC(=S)N2CCc2cc(C(F)(F)F)cc(C(F)(F)F)c2)cc1	6%	1	5	22%	18µM*	-11%
c1ccc2oc(SCc3cn4ccccc4n3)nc2c1	6%	0	6	-7%	8.9µM*	16µM*
